Luciferase inh: Firefly luciferase inhibition profiling of diverse chemical library using quantitative high-throughput screening | Potency, µM (top dose mostly 115 µM), most hits filed as inhibitors | Luciferin 4-monooxygenase (Photinus pyralis), P08659 | 2.5% of 76,000 active | purified P. pyralis luciferase, luminescence, biochemical; note: nearly all actives have a fitted effect of over 65% in size
Target sequence (P08659 whole entry, looked up): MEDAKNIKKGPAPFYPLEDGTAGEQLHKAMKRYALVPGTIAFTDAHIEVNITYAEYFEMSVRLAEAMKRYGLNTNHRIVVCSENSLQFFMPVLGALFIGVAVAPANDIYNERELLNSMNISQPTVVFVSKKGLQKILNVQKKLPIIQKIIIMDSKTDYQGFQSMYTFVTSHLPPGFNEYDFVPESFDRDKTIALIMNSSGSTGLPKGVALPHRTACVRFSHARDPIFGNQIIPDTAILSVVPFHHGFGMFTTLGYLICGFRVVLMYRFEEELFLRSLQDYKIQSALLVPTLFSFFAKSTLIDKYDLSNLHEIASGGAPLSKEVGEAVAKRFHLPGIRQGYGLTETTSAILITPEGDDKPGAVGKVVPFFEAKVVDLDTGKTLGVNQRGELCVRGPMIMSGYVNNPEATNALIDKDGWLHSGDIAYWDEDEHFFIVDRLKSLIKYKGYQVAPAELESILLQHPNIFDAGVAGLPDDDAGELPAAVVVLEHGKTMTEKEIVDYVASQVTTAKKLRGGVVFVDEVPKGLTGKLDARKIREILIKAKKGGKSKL
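Luminescence read by CCD imager after adding enzyme (10nM final) to wells holding compound, titrated in qHTS. Substrates 10uM each D-luciferin and ATP; buffer 50mM Tris acetate pH 7.5, 10mM Mg acetate, Tween-20, BSA.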
NPR1 antag: Natriuretic polypeptide receptor (hNpr1) antagonism - Primary qHTS | Atrial natriuretic peptide receptor 1 (Homo sapiens), P16066 | Potency, µM (highest dose often 46.3 µM), hits mostly inhibitors | 1.6% of 76,000 active | AID 1347048, 2019 | HEK293 hNpr1 GloSensor cGMP, ANP-stimulated luminescence; calls by dose curve; note: nearly all actives have a fitted effect of over 60% in size
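Compound pre-incubated 30 min at room temperature on GloSensor-loaded HEK293 cells stably carrying hNpr1 and the pGS-40F cGMP biosensor. Stimulation uses hNppA at 0.1 nM final; luminescence is taken at baseline and 20 min post-agonist.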
3T3 cytotox: Cytotoxic Profiling in NIH 3T3 Cell Line of Diverse Libraries Using Quantitative High-Throughput Screening. NIH 3T3 viability, CellTiter-Glo ATP luminescence, 48-72 h. Potency, µM (series often up to 96.7 µM), actives largely listed as inhibitors. 4.3% of 94,000 active. AID 1345082, 2018; note: nearly all actives have a fitted effect of over 55% in size
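ATP-dependent luminescence (CellTiter-Glo) served as the viability signal for NIH 3T3 cells treated with compound for 48 or 72 hr at 37 °C.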
HEK293 tox: Cytotoxic Profiling in HEK 293 Cell Line of Diverse Libraries Using Quantitative High-Throughput Screening. 6.6% of 94,000 active. AID 1345083, 2018. Potency, µM (series often up to 115 µM), usual class: inhibitors. HEK 293 viability, ATP luminescence (CellTiter-Glo), 48-72 h; note: nearly all actives have a fitted effect of over 60% in size
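Cells seeded first (HEK 293, 250 cells/well), then compound added by pintool. Incubation ran 48 or 72 hr at 37 degree Celsius. CellTiter-Glo was added and luminescence imaged after 10 min at room temperature.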
Hits are given with their value. Sampled rows, rich in hits. Any-hit rate of the full collection: about 11%. Unless noted, calls come from the whole dose curve; as a rule, active = well fitted curve in the direction sought with a large enough effect; inconclusive = small, poorly fitted or top-dose-only effect, or another doubt; inactive = no such curve, though single readings can be large; an effect the other way counts as inactive or inconclusive.

What do the screens show for `O=C(NCc1ccccc1F)c1cn2cc(-c3ccccc3)sc2n1`?
3T3 cytotox: inactive; HEK293 tox: inactive

Results for CC1=C[C@@H](CNC(=O)CN(C)C)[C@H](C(C)C)C[C@H]1Cc1nc2ccccc2[nH]1 ?
Luciferase inh: inactive; NPR1 antag: inactive; 3T3 cytotox: 100µM; HEK293 tox: inconclusive

How did COc1ccccc1Nc1ccnc(N2CCCC(C(=O)NC(C)C)C2)n1 (stereo not given) do in these assays?
3T3 cytotox: 45µM; HEK293 tox: inconclusive

What do the screens show for `CN1C(=O)C2(CCN(Cc3cccc4ccccc34)C2)c2ccccc21` (stereo not given)?
Luciferase inh: inactive; NPR1 antag: inactive; 3T3 cytotox: inconclusive; HEK293 tox: 28.2µM

Results for O=C1CC(c2ccccc2)N(C(=O)CNC(=O)c2ccc3cc[nH]c3c2)CCCCCN1 (stereo not given) ?
Luciferase inh: inactive; NPR1 antag: inactive; 3T3 cytotox: inactive; HEK293 tox: inconclusive

What do the screens show for `O=C1CO[C@H]2CCN(Cc3ccncc3Cl)CC[C@@H]2N1c1ccccc1`?
Luciferase inh: inactive; NPR1 antag: inactive; 3T3 cytotox: 79.4µM; HEK293 tox: 44.7µM

Results for Cc1ccc(CN2CC[C@@H]3[C@H]2C(=O)NC[C@H](CCC(=O)NCc2cccs2)N3C)cc1 ?
Luciferase inh: inactive; NPR1 antag: inactive; 3T3 cytotox: inactive; HEK293 tox: inactive

What do the screens show for `COc1cccc(C(=O)NC2CCN(Cc3cccc(-c4ccc(SC)cc4)c3)CC2)c1`?
3T3 cytotox: inactive; HEK293 tox: inactive

Results for Cc1ccc(-c2cc3c(=O)n(CCNC(=O)c4cc(Cl)ccc4F)ccn3n2)c(C)c1 ?
Luciferase inh: inconclusive; NPR1 antag: inactive; 3T3 cytotox: inactive; HEK293 tox: inconclusive

What do the screens show for `CCOC(=O)C1CCN(C(=O)c2ccc3nnc(-c4cc(C(F)(F)F)cc(C(F)(F)F)c4)n3c2)CC1`?
3T3 cytotox: inactive; HEK293 tox: inconclusive

How did O=C(c1ccncc1)N1CCCC(CCc2ccc(F)cc2)C1 (stereo not given) do in these assays?
Luciferase inh: inactive; NPR1 antag: inconclusive; 3T3 cytotox: inconclusive; HEK293 tox: 40µM

Results for Cc1ccncc1-c1c(C)nn2c1N(Cc1cccc(O)c1)CCC2 ?
Luciferase inh: inactive; NPR1 antag: inactive; 3T3 cytotox: inconclusive; HEK293 tox: inconclusive

How did CN1C(=O)C2(CCN(Cc3ccc(C(F)(F)F)cc3)C2)c2ccccc21 (stereo not given) do in these assays?
Luciferase inh: inactive; NPR1 antag: inactive; 3T3 cytotox: inactive; HEK293 tox: inconclusive

What do the screens show for `COc1ccccc1-c1cc(Nc2ccc(N3CCOCC3)cc2)c2onc(C)c2n1`?
Luciferase inh: inactive; NPR1 antag: inactive; 3T3 cytotox: inconclusive; HEK293 tox: 63µM

Results for Cc1noc(C)c1S(=O)(=O)N1CCC(Oc2ccc(-c3noc(C(C)C)n3)cc2)C1 (stereo not given) ?
3T3 cytotox: inactive; HEK293 tox: 20µM

Results for Cc1ncoc1C(=O)N1CCCCCCn2c(nnc2-c2ccc(F)cc2)CC1 ?
Luciferase inh: inactive; NPR1 antag: inactive; 3T3 cytotox: inactive; HEK293 tox: inactive

What do the screens show for `COc1ccc(Cl)cc1NC(=O)CCC1CCCN(c2nc(C)cc(C)n2)C1` (stereo not given)?
Luciferase inh: inactive; NPR1 antag: inactive; 3T3 cytotox: inconclusive; HEK293 tox: inconclusive

How did COc1cccc(-c2noc(Nc3cc(OC)c(OC)c(OC)c3)n2)c1 do in these assays?
Luciferase inh: inconclusive; NPR1 antag: inactive; 3T3 cytotox: inconclusive; HEK293 tox: 45µM

What do the screens show for `CSc1ccc(-c2cccc(C(=O)NCC(=O)NCc3ccc(F)cc3)c2)cc1`?
3T3 cytotox: inconclusive; HEK293 tox: 16µM

What do the screens show for `O=C(NCc1ccco1)c1ccc(-c2ccc(N3CCCCCC3)nc2)cc1`?
Luciferase inh: inconclusive; NPR1 antag: inactive; 3T3 cytotox: inconclusive; HEK293 tox: 40µM

What do the screens show for `CCCCOc1ccc(CN2C[C@@H]3C(=O)N(C)C(=O)[C@@H]3C2)cc1`?
Luciferase inh: 28µM; NPR1 antag: inactive; 3T3 cytotox: inactive; HEK293 tox: inconclusive

What do the screens show for `O=C1NCc2ccccc2CC12CCCN2Cc1ccc(F)cc1F` (stereo not given)?
3T3 cytotox: inconclusive; HEK293 tox: inactive

Results for Nc1cccc(-c2ccc(N3CCOCC3)nn2)c1 ?
Luciferase inh: 3.16µM; NPR1 antag: inconclusive; 3T3 cytotox: inconclusive; HEK293 tox: inconclusive

Results for Cc1ccc(C2Cn3cnc(C(=O)N4CCC(C(=O)NC(C)c5ccccc5)CC4)c3CO2)cc1 (stereo not given) ?
Luciferase inh: 28µM; NPR1 antag: inactive; 3T3 cytotox: inactive; HEK293 tox: inactive

What do the screens show for `OCC1CN(c2ncccn2)CC12CCN(Cc1ccsc1)CC2` (stereo not given)?
Luciferase inh: inactive; NPR1 antag: inactive; 3T3 cytotox: inactive; HEK293 tox: inactive

What do the screens show for `COc1ccnc(N2CCC(CO)(Cc3ccccc3C(F)(F)F)CC2)n1`?
Luciferase inh: inactive; NPR1 antag: inactive; 3T3 cytotox: inconclusive; HEK293 tox: inconclusive

Results for Cc1ncc(S(C)(=O)=O)c(NCCn2nc(C)nc2C)n1 ?
Luciferase inh: inactive; NPR1 antag: inactive; 3T3 cytotox: inactive; HEK293 tox: inactive

What do the screens show for `COCCn1c(C)cnc1CC1CCCN(S(=O)(=O)c2ccccc2)C1` (stereo not given)?
3T3 cytotox: inactive; HEK293 tox: inconclusive

What do the screens show for `CCOc1ccc(CC(=O)N2CCC(Cc3nc(C(C)C)no3)CC2)cc1`?
Luciferase inh: inactive; NPR1 antag: inactive; 3T3 cytotox: inactive; HEK293 tox: inconclusive

How did O=C(c1cc(-c2ccsc2)c2nncn2n1)N1CCCC1 do in these assays?
3T3 cytotox: inactive; HEK293 tox: inactive

What do the screens show for `O=C(c1ccc(Cl)cc1)N1CCC(n2cc(-c3nc(-c4ccccc4)no3)nn2)C1` (stereo not given)?
Luciferase inh: inconclusive; NPR1 antag: inconclusive; 3T3 cytotox: inactive; HEK293 tox: 22µM

Results for O=C1NCCOCCCN(C(=O)NCc2ccccc2)[C@H]2CCC[C@@H]12 ?
Luciferase inh: inactive; NPR1 antag: inactive; 3T3 cytotox: inactive; HEK293 tox: inactive

Results for O=C(Cc1c[nH]c2ncc(-c3ccccc3)cc12)NCC1CCOCC1 ?
Luciferase inh: inactive; NPR1 antag: inactive; 3T3 cytotox: inconclusive; HEK293 tox: 79.4µM

How did Cc1ccc(OCc2nc(C3CCCN3C(=O)Nc3ccccc3)no2)cc1 (stereo not given) do in these assays?
3T3 cytotox: inconclusive; HEK293 tox: 89µM

How did O=C(c1ccc2nc(-c3ccccn3)oc2c1)N1CCCCC1 do in these assays?
3T3 cytotox: 20µM; HEK293 tox: 28.2µM

Results for Cc1noc(-c2ccc(OC3CN(C(=O)Nc4cccc(F)c4)C3)cc2)n1 ?
Luciferase inh: inactive; NPR1 antag: inconclusive; 3T3 cytotox: inconclusive; HEK293 tox: inconclusive

Compound activity (PubChem BioAssay)
